# Source: article PMC7826789 (International Journal of Molecular Sciences, 2021)
# Legend:
# Conditions in all cases: Compound Concentration (nM):1000
# [1] = test system: T1, YSK1
# T1 construct: gene STK25
# [2] = test system: T2, YSK4
# T2 construct: gene MAP3K19
# [3] = test system: ZAK
# [4] = test system: ZAP70
# [5] = test system: T3, p38-alpha
# T3 construct: gene MAPK14
# [6] = test system: T4, p38-beta
# T4 construct: gene MAPK11
# [7] = test system: T5, p38-delta
# T5 construct: gene MAPK13
# [8] = test system: T6, p38-gamma
# T6 construct: gene MAPK12
# 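Also: KINOMEscan scanMAX binding as percent activity remaining versus control; lower means stronger binding.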
Structure (SMILES),Percent Control [1] [%],Percent Control [2] [%],Percent Control [3] [%],Percent Control [4] [%],Percent Control [5] [%],Percent Control [6] [%],Percent Control [7] [%],Percent Control [8] [%]
NS(=O)(=O)c1ccc(Nc2ncc(-c3ccccc3)o2)cc1 [GW572399X],54,30,100,100,100,100,100,100
CCc1ccc(Oc2nccc(-c3c(-c4ccc(F)cc4)ncn3C3CCNCC3)n2)cc1 [SB-242719],100,94,84,98,0.1,3,100,100
CN(C)CCNC(=O)Nc1ccc(N(C)c2ccnc(Nc3ccc(CS(C)(=O)=O)cc3)n2)cc1.Cl [GW830900A],100,12,100,90,99,100,99,100
COc1cc(N2CCN(C(C)C)CC2)ccc1Nc1nc(Nc2ccc(F)cc2C(=O)NC[C@@H](O)CO)c2cc[nH]c2n1 [GSK1392956A],89,34,93,86,100,100,100,91
Cl.O=C(Nc1ccc(Oc2ccc3[nH]c(NC(=O)c4ccccc4)nc3c2)cc1)Nc1cc(C(F)(F)F)ccc1F [GW709042A],78,69,6.9,94,98,52,100,82
Nc1ncnc2occ(-c3ccc(NC(=O)Nc4cc(C(F)(F)F)ccc4F)cc3)c12 [GW770249X],70,0.1,46,86,85,57,4.8,18
C[C@@H](Oc1cc(-n2cnc3ccc(OC4CCN(C)CC4)cc32)sc1C(N)=O)c1ccccc1Cl [GSK579289A],74,32,69,93,100,76,100,81
Cl.O=S1CCN(Cc2ccc(-c3ccc4ncnc(Nc5ccc(OCc6ccccc6)c(F)c5)c4c3)o2)CC1 [GW576924A],81,100,100,100,100,100,100,99
NS(=O)(=O)c1ccc(N/N=C2\C(=O)Nc3ccc(C(=O)NCCc4c[nH]cn4)cc32)cc1 [GW300660X],84,3.7,96,79,100,100,100,84
Cl.O=C(Nc1ccc(Oc2ccc3[nH]c(NC(=O)c4ccco4)nc3c2)cc1)Nc1cc(C(F)(F)F)ccc1F [GW683134A],70,13,3.2,100,97,37,100,82
COc1cc(C=NNc2ncnc3c2cnn3-c2ccccc2)ccc1O [GW513184X],97,3.1,48,99,100,88,88,97
